Activity calls are given as the source filed them. How the calls were made is not given here.
Molecular target: Estrogen receptor (Homo sapiens) (UniProt P03372)
Test: ERalpha ligand binders by competition, primary screen, cell-based, Cos7 ERalpha-GFP, flow cytometry (AID 1211);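 further: 0% = DMSO vehicle wells and 100% = no E2-Alexa633 signal left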
Conditions: fluorescent ligand competition, stronger effect = higher value

Chain of Estrogen receptor (Homo sapiens) (P03372 whole entry, looked up): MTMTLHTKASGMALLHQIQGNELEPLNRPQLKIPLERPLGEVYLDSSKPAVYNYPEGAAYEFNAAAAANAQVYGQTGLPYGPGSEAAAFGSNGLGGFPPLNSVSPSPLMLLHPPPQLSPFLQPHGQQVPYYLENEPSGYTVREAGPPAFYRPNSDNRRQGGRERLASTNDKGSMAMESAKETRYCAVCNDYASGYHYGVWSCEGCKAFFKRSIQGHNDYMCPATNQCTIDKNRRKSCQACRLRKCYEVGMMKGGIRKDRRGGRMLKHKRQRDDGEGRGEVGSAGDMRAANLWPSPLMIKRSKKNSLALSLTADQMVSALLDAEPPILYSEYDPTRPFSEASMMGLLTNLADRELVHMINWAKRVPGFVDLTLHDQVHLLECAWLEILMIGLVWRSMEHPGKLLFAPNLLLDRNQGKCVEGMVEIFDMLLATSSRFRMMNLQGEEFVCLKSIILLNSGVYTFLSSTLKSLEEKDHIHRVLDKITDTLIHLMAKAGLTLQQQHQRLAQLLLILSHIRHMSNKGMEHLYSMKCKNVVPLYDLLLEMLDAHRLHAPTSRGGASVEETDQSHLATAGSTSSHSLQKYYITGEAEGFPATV

| Structure (SMILES) | inhibition of ligand binding (at 10 µM) | inhibition of ligand binding (binding inhibition, at 0.1 µM) [%] |
| --- | --- | --- |
| Cc1nc2sccn2c1-c1nc(-c2cc3ccccc3o2)cs1 | 4% (inactive) | 22 |
| COc1ccc(C(Nc2ccccn2)c2oc(CO)cc(=O)c2O)cc1 (stereo not given) | 32% (inactive) | 22 |
| O=c1c2c([nH]c3ccccc13)C(=C1CCCC1)CC2 | 0% (inactive) | 36 |
| CCOc1ccc(C2C3=C(Nc4nc(N)[nH]c(=O)c42)c2ccccc2C3=O)cc1 (stereo not given) | 50% (inactive) | 26 |
| COc1ccc(Cl)cc1NC(=O)c1ocnc1C | 21% (inactive) | 3 |
| COc1ccc(C(N)CCc2ccc(C)o2)cc1 (stereo not given) | 30% (inactive) | 39 |
| c1ccc(-c2nnc3sc(Cc4cccs4)nn23)cc1 | 28% (inactive) | 13 |
| Cc1cc(C)nc(NC(=O)CSc2nn(C)c(=S)s2)n1 | 23% (inactive) | 34 |
| CN(C)c1ccc(N=Cc2ccco2)cc1 | 37% (inactive) | 23 |
| Cc1ccc(Oc2cc(N3CCOCC3)nc(-c3ccccc3)n2)cc1 | 13% (active) | 66 |
| O=C(Cn1ncc2c(=O)oc3ccccc3c21)Nc1nc2ccccc2s1 | 7% (inactive) | 22 |
| Cc1cc(C)cc(OCC(=O)Nc2ccc(N3CCCC3)cc2)c1 | 80% (active) | 17 |
| Cn1c(SCC(=O)Nc2sccc2C#N)nnc1-c1ccccc1 | 17% (inactive) | 24 |
| CCCNCC1COc2ccccc2O1 (stereo not given) | 2% (inactive) | 21 |
| CCc1ccc2nc(NC(=O)c3ccc4c(=O)[nH]c(CN5CCOCC5)nc4c3)sc2c1 | 32% (inactive) | 9 |
| CCOC(=O)Cn1cnc2sc3c(c2c1=O)CCC3 | 23% (inactive) | 13 |
| COc1cccc2cc3c(=O)n(-c4ccccc4)nc-3oc12 | 47% (inactive) | 23 |
| Cc1ccc(-c2nnc(-c3ccc(NC(=O)c4ccco4)cc3)o2)cc1 | 0% (inactive) | 8 |
| COc1cc(C2CC(=O)c3c(ccc4ccccc34)N2)ccc1O (stereo not given) | 0% (inactive) | 12 |
| CCOC(=O)C1CCCN(C(=O)c2cc3ncc(Br)cn3n2)C1 (stereo not given) | 3% (inactive) | 41 |
| O=C1c2ccccc2NC(c2cccnc2)N1c1ccccc1F (stereo not given) | 14% (inactive) | 35 |
| O=S(=O)(c1cccc(-c2cn3cccnc3n2)c1)N1CCCCCC1 | 25% (inactive) | 48 |
| N#Cc1c(NCCN)nc(NCc2ccccc2)c2c1CCN(Cc1ccccc1)C2 | 65% (inactive) | 15 |

| Structure (SMILES) | inhibition of ligand binding (at 10 µM) | inhibition of ligand binding (binding inhibition, at 0.1 µM) [%] |
| --- | --- | --- |
| O=C(Cc1coc2cc3c(cc12)CCC3)OCc1cc(=O)n2c(n1)sc1ccccc12 | 31% (inactive) | 9 |
| Cc1cc(-c2nn3c(-c4ccccc4)nnc3s2)c2ccccc2n1 | 23% (inactive) | 24 |
| CC(C)(C)NC(=O)c1ccc2c(c1)C1C3CCC(C3)C1C(c1ccccc1)N2 (stereo not given) | 70% (active) | 9 |
| Cc1ccc2occ(C3NC(C(=O)O)CS3)c(=O)c2c1 (stereo not given) | 39% (inactive) | 27 |
| CCn1c(SCC(=O)Nc2ccc3c(c2)oc2ccccc23)nnc1-c1ccc(N)cc1 | 44% (inactive) | 10 |
| O=C(COC(=O)CCC(=O)c1cccs1)NCc1ccco1 | 42% (active) | 74 |
| O=C(Cc1cn2ccsc2n1)OCc1nc2ccccc2s1 | 26% (inactive) | 18 |
| O=C(NCc1ccco1)c1cc2c(s1)CSC2 | 24% (inactive) | 25 |
| COc1ccccc1C(=O)Nc1nc(-c2cccs2)c(NC(C)=O)s1 | 29% (inactive) | 25 |
| Cc1nc2ccc(C(=O)O)cc2[nH]1 | 55% (inactive) | 52 |
| O=C(Oc1ccc2c(c1)OCO2)c1cc2c(s1)CCC2 | 32% (inactive) | 27 |
| CC(=O)c1sc2nc(SCC(=O)N3CCCCC3)[nH]c(=O)c2c1C | 33% (inactive) | 30 |
| CCOC(=O)CN1C(c2ccc(O)cc2)Nc2ccc(Br)cc2C1c1ccccc1 (stereo not given) | 24% (inactive) | 11 |
| O=c1[nH]c(N/N=C/c2ccc(O)cc2)nc2ccccc12 | 23% (inactive) | 37 |
| NC(=O)c1oc2ccccc2c1NC(=O)c1nc2ccccc2s1 | 43% (inactive) | 4 |
| COc1cc(-c2nc3ccc4ccccc4c3c3c2CCC3)cc(OC)c1O | 0% (inactive) | 30 |
| O=C(c1cc2ncc(Br)cn2n1)N1CCOCC1 | 54% (inactive) | 25 |
| Clc1ccc2nc(-c3ccccn3)c(Nc3ccc4c(c3)OCO4)n2c1 | 42% (inactive) | 9 |
| Cc1ccc2c(c1)c(=O)c1c3n2CCN(C(=O)CCl)C3CC1 (stereo not given) | 21% (inactive) | 26 |
| Oc1c(C=Nc2cccc3cccnc23)sc2ccccc12 | 40% (inactive) | 21 |
| C/C(N)=C(/C#N)C(=O)CSc1nnc(Nc2ccccc2C)s1 | 48% (inactive) | 18 |
| O=C(Cc1ccc(S(=O)(=O)N2CCOCC2)s1)Nc1nc2c(s1)CCCC2 | 46% (inactive) | 32 |
| CC12CCC(=O)N1C(C(=O)OCC(=O)Nc1sccc1C#N)CS2 (stereo not given) | 47% (active) | 89 |

| Structure (SMILES) | inhibition of ligand binding (at 10 µM) | inhibition of ligand binding (binding inhibition, at 0.1 µM) [%] |
| --- | --- | --- |
| O=Cc1cn(-c2ccccc2)nc1-c1cc2c(ccc3ccccc32)oc1=O | 40% (inactive) | 55 |
| CCCN(CCC)S(=O)(=O)c1ccc(NC(=O)Cc2cccs2)cc1 | 34% (inactive) | 18 |
| CCC(Sc1ncnc2sc(C)c(C)c12)C(=O)OC (stereo not given) | 38% (inactive) | 30 |
| O=C(CSc1nc2ccccc2c(=O)[nH]1)c1ccc(O)c(O)c1 | 14% (inactive) | 5 |
| Nc1ncnc2c1ncn2C1CCC(CO)C(O)C1 (stereo not given) | 0% (inactive) | 10 |
| COC(=O)c1ccc2c(=O)n(CCCCCC(=O)NCc3ccc4c(c3)OCO4)c(=O)[nH]c2c1 | 19% (inactive) | 18 |
| O=C(Nc1ccc(O)cc1C(=O)O)c1ccc2c(c1)C(=O)N(Cc1ccco1)C2=O | 33% (active) | 86 |
| Cc1ccc(-c2cc(C(=O)NCc3ccco3)c3ccccc3n2)o1 | 60% (inactive) | 58 |
| COc1ccc(N2C(=O)c3ccccc3NC2c2ccc(OC)c(COc3ccccn3)c2)cc1 (stereo not given) | 0% (inactive) | 22 |
| O=C(CSc1nc2scc(-c3ccco3)c2c(=O)n1-c1ccccc1)NCC1CCCO1 (stereo not given) | 0% (inactive) | 21 |
| C[C@]12CC[C@@H]3c4ccc(O)cc4[C@@H](O)C[C@H]3[C@@H]1CC[C@@H]2O | 64% (active) | 78 |
| O=C(O)C1Nc2c(C(=O)N3CCOCC3)cccc2C2C=CCC12 (stereo not given) | 28% (inactive) | 15 |
| COc1ccc(CNC(=O)c2cc(-c3cccs3)on2)cc1 | 40% (active) | 90 |
| O=c1nc2s/c(=C\c3ccco3)c(=O)n2nc1Cc1ccc(F)cc1 | 32% (inactive) | 61 |
| Nc1ccc2nc(CN3CCOCC3)[nH]c2c1 | 42% (inactive) | 41 |
| Nc1c(Cl)cc(Cl)cc1C(=O)OCC(=O)NC1CC1 | 52% (inactive) | 13 |
| CCc1ccc(Nc2nc(N)nc(CSc3nnnn3-c3ccccc3)n2)cc1 | 49% (inactive) | 16 |
| Cc1nnc(Oc2ccccc2F)c2ccccc12 | 36% (inactive) | 57 |
| CN(C)NC(=S)Nc1ccc2nc(-c3ccccn3)c(-c3ccccn3)nc2c1 | 11% (inactive) | 4 |
| Cc1ccccc1CSCC(=O)NC(=O)NCc1ccco1 | 53% (inactive) | 27 |
| Cc1cs/c(=N\N=C\c2ccc(O)cc2)n1Cc1ccco1 | 51% (inactive) | 55 |
| COc1cccc([C@@H]2Oc3ccc(OC)cc3C(=O)[C@H]2O)c1 | 37% (inactive) | 43 |
| COc1ccc2c(c1)[nH]c1c(=O)n(N)cnc12 | 55% (inactive) | 20 |

| Structure (SMILES) | inhibition of ligand binding (at 10 µM) | inhibition of ligand binding (binding inhibition, at 0.1 µM) [%] |
| --- | --- | --- |
| O=C(O)c1cc(-c2ccco2)nc2ccccc12 | 57% (inactive) | 21 |
| O=c1oc2ccccc2cc1-c1ccc(O)cc1 | 60% (inactive) | 24 |
| Cc1ccc(C(=O)CSC2=C(C#N)C(c3ccco3)CC(=O)N2)c(C)c1 (stereo not given) | 49% (inactive) | 53 |
| Nc1ccc2nn(-c3cccc4ccccc34)nc2c1 | 0% (inactive) | 12 |
| Cc1ccc(-c2nn(-c3ccccc3)cc2/C=N/NC(=O)c2ccc(Br)o2)cc1 | 42% (inactive) | 49 |
| C/C(N)=C(/C#N)C(=O)CSc1nnc(Cc2ccccc2F)n1N | 0% (inactive) | 3 |
| O=C(Nc1ccc2oc(-c3ccccc3F)nc2c1)c1cncc(Br)c1 | 41% (inactive) | 38 |
| Oc1ccc(C2=Nn3c(nnc3-c3ccco3)SC2)cc1O | 32% (inactive) | 27 |
| CN1C(=O)CSc2ccc(NC(=O)N3CCC(N4CCCCC4)CC3)cc21 | 57% (inactive) | 1 |
| c1coc(-c2nn3c(-c4ccco4)nnc3s2)c1 | 15% (inactive) | 15 |
| O=C(NCc1ccco1)c1cc2cc3ccc(Cl)cc3nc2o1 | 49% (inactive) | 30 |
| O=C(Nc1ccc2nn(-c3ccccc3)nc2c1)c1ccc2c(c1)OCO2 | 15% (inactive) | 44 |
| O=C(OCC(=O)N1CCN(C(=O)c2ccco2)CC1)c1cc(-c2ccco2)nc2ccccc12 | 34% (active) | 77 |
| COc1ccc2[nH]c3c(c2c1)CCn1c-3nc2ccccc2c1=O | 25% (inactive) | 36 |
| Cc1ccc(NC(=O)CSc2nc3ccccc3c3nc4ccccc4n23)cc1 | 60% (inactive) | 27 |
| COc1ccc(C2CC(c3ccccc3)=NN2c2ccc(N)cc2)cc1 (stereo not given) | 19% (inactive) | 47 |
| Cc1ccnc(NS(=O)(=O)c2ccc(NC(=O)Cc3cccs3)cc2)n1 | 31% (inactive) | 63 |
| Oc1ccc(-c2csc(-c3c[nH]c4ccccc34)n2)c(O)c1 | 57% (inactive) | 45 |
| CSc1ccccc1NC(=O)c1noc2c1CCC2 | 56% (inactive) | 26 |
| O=C(O)c1cc(-c2ccco2)nc2ccc(Br)cc12 | 21% (inactive) | 39 |
| NC(=S)n1[nH]c(-c2ccc([N+](=O)[O-])cc2)c(N=Nc2ccc(O)cc2)c1=O | 10% (inactive) | 18 |

From PubChem BioAssay AID1211 (NMMLSC, 2008)
